A selection: hits, their analogues and other compounds. The true share with any hit is near 2.6%.
EWS-Fli block = EWS/Fli transcriptional activity inhibition; A673 NR0B1-luciferase reporter, viability-normalised; inhibition, % at 12.6 µM; 350,000 compounds, 0.67% hits; AID 651661;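 active means mean inhibition of at least 50% after viability correction, with every replicate also passing that limit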;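 further: firefly luciferase signal divided by Alamar Blue viability fluorescence both relative to DMSO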
EBV LMP1 NFkB = Epstein-Barr LMP1 NF-kappaB reporter inhibition; LMP1-induced NF-kappaB luciferase reporter cells, luminescence; inhibition, % at 12.5 µM; 350,000 compounds, 0.69% hits; in the data active means inhibition above about 41%;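 further: 0% = neutral control wells and 100% = reference inhibitor control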
TROY signal inh = blocks TROY-dependent signaling in reporter cells; Q293 LMP1-TROYcd NF-kB luciferase reporter, 4 h; 360,000 compounds, 0.98% hits; inhibition, % at 10 µM; AID 1347056;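 active means compounds whose plate-normalised and pattern-corrected inhibition of the luciferase reporter signal at the single screening dose is 50% or more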
TWEAK Fn14 block = blocks TWEAK-Fn14 interaction in a reporter cell assay; TWEAK-stimulated Fn14 reporter cells, luciferase luminescence, 8 h; inhibition, % at 10 µM; 360,000 compounds, 2% hits; in the data active means inhibition above about 50%
LGR2 inh = Drosophila LGR2 receptor signaling inhibition; HEK293 LGR2, CRE-luciferase, bursicon-stimulated, 4 h; inhibition, % at 9.99 µM; AID 720647; 380,000 compounds, 0.35% hits;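 active means drop in luminescence signal, shown as inhibition above about 50% in the replicate tests, limit read from the data, passing the limit was not always enough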;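 further: agonist challenge used bursicon conditioned medium at about half maximal strength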
Numbers without * were called inactive; . = no result given.

SMILES | EWS-Fli block | EBV LMP1 NFkB | TROY signal inh | TWEAK Fn14 block | LGR2 inh
CC(=O)N1[C@H](CO)[C@H](c2ccc(-c3cccc(F)c3)cc2)[C@H]1CNC(=O)C1CC1 | -6 | . | . | . | -11
Cc1cc(N=Nc2ccc(C)c(N=Nc3cc(C)c(N)cc3N)c2)c(N)cc1N | -28 | -10 | 49 | 69* | 38
COC(=O)C[C@@H]1CC[C@@H]2[C@@H](COc3ccc(NC(=O)c4cc(C)on4)cc3C(=O)N2C)O1 | 26 | . | . | . | 1
COc1ccc(N2CCN(C(=O)c3ccc(COc4ccc([N+](=O)[O-])cc4)o3)CC2)cc1 | . | -14 | 27 | 51* | -1
COc1cccc(/C=N/NC(=O)c2nnn(-c3nonc3N)c2C(C)C)c1OCc1ccc(F)cc1 | . | 14 | 62* | 63* | .
C/C(=N\OC(=O)c1ccc(C)cc1)c1sc(C)nc1C | . | 7 | -70 | 6 | .
Cc1c(C(=O)OCCOc2ccccc2)[nH]c2c1C(=O)CCC2 | . | 6 | 66* | 82* | .
CCCC(=O)N1CCC2(CC1)CN(C(=O)C1CCOCC1)[C@H](CO)c1[nH]c3cc(OC)ccc3c12 | -3 | . | . | . | -5
Cn1cccc1C(=O)Nc1nc(-c2ccccn2)cs1 | . | 42* | -77 | 7 | .
CO[C@@H](CN(C)C(=O)C1CCOCC1)[C@H](C)CN(C(=O)Nc1ccc(F)cc1)[C@@H](C)CO | -12 | . | . | . | -4
C[C@@H]1CN([C@H](C)CO)C(=O)c2cc(C3=CCCC3)cnc2O[C@H]1CN(C)Cc1ccccc1C(=O)O | -5 | . | . | . | -7
O=C(NC(Nc1nc2ccc([N+](=O)[O-])cc2s1)(C(F)(F)F)C(F)(F)F)c1ccccc1Cl | 33 | 53* | 66* | 90* | 35
O=[N+]([O-])c1cccc(-c2nc(-c3cccs3)c(-c3cccs3)[nH]2)c1 | . | 3 | 19 | 58* | .
CC(C)NC(=O)Nc1ccc2c(c1)C(=O)N([C@@H](C)CO)C[C@@H](C)[C@H](CN(C)S(=O)(=O)c1ccc(Cl)cc1)OCCCC[C@@H](C)O2 | -9 | . | . | . | 9
O=C(c1cc(-c2ccc3c(c2)OCO3)on1)N1CCN(c2ccccc2)CC1 | . | -29 | 65* | 22 | -70
Nc1ccc(OCc2ccccc2)cc1[N+](=O)[O-] | -51 | -10 | -57 | 0 | -40
COc1ccc(Nc2ncc(C(=O)N3CCN(c4ccc(F)cc4)CC3)c3ccccc23)cc1 | . | 5 | 23 | 53* | .
CCN1/C(=C/c2ccc3cc(C)ccc3[n+]2CC)Sc2cc(C)c(C)cc21 | 73* | 11 | 29 | 45 | 14
C[C@H](CO)N1C[C@H](C)[C@H](CN(C)C)Oc2cc(C#C[C@@H](C)O)ccc2S1(=O)=O | -6 | . | . | . | 4
C/C(=N/NC(=O)c1cc(C2CC2)[nH]n1)c1cccs1 | . | 60* | 2 | 89* | .
c1ccc(Nc2ncnc3sc4c(c23)CCC4)cc1 | . | -5 | -3 | 0 | .
Cc1ccccc1Cn1nnc2c1C(=O)c1ccccc1C2=O | . | -7 | 50* | 9 | .
Cc1ccc2nc(/C(C#N)=C/c3cn[nH]c3-c3ccc(F)cc3)[nH]c2c1 | . | 13 | 16 | 59* | .
C[C@H]1CN([C@@H](C)CO)C(=O)c2cc(C#CCC3CCCC3)cnc2O[C@H]1CN(C)Cc1ccccn1 | 4 | . | . | . | 3
CC(NC(=O)Nc1ccc(Cl)cc1)c1ccccc1 (configuration not stated) | -2 | -2 | -34 | 7 | -11
SMILES | EWS-Fli block | EBV LMP1 NFkB | TROY signal inh | TWEAK Fn14 block | LGR2 inh
CCN(C[C@H]1N[C@@](Cc2ccccc2)(C(=O)OC)[C@H]2C(=O)N(Cc3ccccc3)C(=O)[C@@H]12)C(=O)Nc1ccc(C(F)(F)F)cc1 | -2 | 4 | 50* | 84* | 18
O=C(CCc1ccc(F)c(F)c1)NC1CCCN(Cc2ccc(Cl)cc2)C1 (configuration not stated) | 2 | 80* | -7 | -12 | 1
O=C(C[C@H]1CC[C@@H](NC(=O)C2CC2)[C@@H](CO)O1)Nc1nccs1 | -4 | . | . | . | 8
O=C(Nc1cccnc1)c1cc(-c2ccc3c(c2)OCO3)on1 | . | -9 | 36 | 77* | 63*
CCCN1CCN(C(=O)c2cc(COc3ccc(F)c(F)c3)on2)CC1 | . | -4 | -35 | -16 | -13
CC(=O)N1[C@@H]2Cn3c(ccc(C4=CCCC4)c3=O)[C@H]1[C@@H](C(=O)N[C@@H](C)c1ccccc1)[C@@H]2CO | 4 | . | . | . | -12
O=C(Nc1ccccc1F)N[C@@H]1CC[C@H](CCNS(=O)(=O)c2ccc(Cl)cc2)O[C@@H]1CO | 0 | . | . | . | -11
Cc1noc(C)c1NC(=O)N(C)C[C@H]1Oc2ncc(C#CC3CC3)cc2C(=O)N([C@@H](C)CO)C[C@@H]1C | -2 | . | . | . | -8
CCS(=O)(=O)N1CCCC(C(=O)NCCCN2CCCC2=O)C1 (configuration not stated) | . | 1 | . | 64* | .
CCOC(=O)CSc1n[nH]c(NC(=O)c2ccccc2)n1 | 10 | 7 | 16 | 27 | 4
COc1cc(C(=O)N2CCN(c3ccc([N+](=O)[O-])cc3)CC2)ccc1OCc1c(C)noc1C | . | 16 | . | 73* | .
COCC(=O)Nc1ccc2c(c1)[C@H]1C[C@H](CC(=O)N3CCOCC3)O[C@H](CO)[C@H]1O2 | -4 | . | . | . | 11
Cc1ccccc1CN1CCc2cc([N+](=O)[O-])ccc21 | 10 | 2 | -18 | 18 | -12
Cc1ccc(-c2nc(NC(=O)CSc3nnc4scc(-c5ccccc5)n34)ns2)cc1 | 2 | -4 | 52* | 48 | 6
Cc1cc(Nc2ccccc2)nn1C(=O)c1ccccc1 | . | 6 | 18 | 7 | .
COc1ccc(OC)c(NC(=O)c2nc(S(=O)(=O)Cc3ccccc3)ncc2Cl)c1 | . | -1 | 83* | 76* | 16
CC(=O)c1ccc(N2CCN(C(=O)c3ccc4c(=O)[nH]c5c(C(=O)NC6CCCC6)sc(=S)n5c4c3)CC2)cc1 | -1 | . | . | . | 9
CCCC(=O)NC(c1ccccc1OC)c1ccc2cccnc2c1O (configuration not stated) | . | 71* | 7 | 20 | .
O=C(C[C@H]1CC[C@H]2[C@@H](COC[C@H](O)CN2C(=O)Nc2ccc(Cl)c(Cl)c2)O1)NCc1ccc(Cl)cc1 | -9 | . | . | . | 1
COc1ccc(C(=O)N2CCN(c3ncnc4c(-c5ccccc5)nsc34)CC2)cc1 | . | 10 | 6 | 16 | .
O=[N+]([O-])c1ccc2nc(/C=C/c3ccc(Cl)cc3)[nH]c2c1 | . | -20 | 71* | 76* | -20
COc1ccc(C(=O)N2CCN(C(=O)c3cc(OC)c(OC)c(OC)c3)CC2)cc1 | . | -1 | -3 | -15 | .

Screens as filed in PubChem BioAssay.
